What all share (assay): protein domain microarray probed with biotinylated miRNA; Domain array: 20 mM Tris-HCl pH 7.4, 200 mM KCl, 0.2 mM EDTA, 0.05% NP40, 2 ug/ul heparin, overnight 4 C. ORF array: PBS pH 7.0 with RNase inhibitor, 100 ng RNA; high values mean tight binding
What all share (conditions): ssRNA

Experiment [1] addresses hnRNP K(3) (Homo sapiens, UniProt P61978).
For experiment [2], the target named is T1, RBM35A (Homo sapiens, UniProt Q6NXG1).
T1 sequence: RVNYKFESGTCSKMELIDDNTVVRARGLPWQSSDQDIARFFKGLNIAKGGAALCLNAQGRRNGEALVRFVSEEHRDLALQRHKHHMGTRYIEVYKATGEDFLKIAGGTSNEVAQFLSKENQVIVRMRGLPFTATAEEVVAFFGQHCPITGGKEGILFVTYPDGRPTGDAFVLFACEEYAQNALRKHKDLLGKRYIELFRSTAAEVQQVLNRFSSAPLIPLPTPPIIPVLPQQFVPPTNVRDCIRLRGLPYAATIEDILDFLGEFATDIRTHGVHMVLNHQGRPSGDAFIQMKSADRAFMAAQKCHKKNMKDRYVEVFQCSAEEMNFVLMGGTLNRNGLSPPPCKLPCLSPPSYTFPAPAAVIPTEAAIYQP

Experiment [3] has as its target T2, RKHD2(1-2) (Homo sapiens, UniProt Q5U5Q3).
T2 sequence: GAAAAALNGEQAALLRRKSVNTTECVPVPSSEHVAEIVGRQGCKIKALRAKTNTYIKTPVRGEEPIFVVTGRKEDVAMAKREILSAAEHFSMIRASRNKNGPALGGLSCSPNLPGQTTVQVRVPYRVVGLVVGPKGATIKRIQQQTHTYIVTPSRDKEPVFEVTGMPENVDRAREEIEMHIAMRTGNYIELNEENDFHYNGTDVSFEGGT

The target of experiment [4] is T3, RBM35B (Homo sapiens, UniProt Q9H6T0).
T3 sequence: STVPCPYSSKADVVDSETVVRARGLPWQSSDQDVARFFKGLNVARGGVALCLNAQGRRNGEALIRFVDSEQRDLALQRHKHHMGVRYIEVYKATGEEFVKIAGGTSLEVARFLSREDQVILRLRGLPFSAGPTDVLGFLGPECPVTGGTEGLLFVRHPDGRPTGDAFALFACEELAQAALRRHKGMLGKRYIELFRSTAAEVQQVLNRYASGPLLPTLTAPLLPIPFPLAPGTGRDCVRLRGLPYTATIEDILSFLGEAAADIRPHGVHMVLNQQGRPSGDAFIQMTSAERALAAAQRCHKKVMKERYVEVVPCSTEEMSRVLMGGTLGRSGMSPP

Experiment [5] concerns the target TAF15 (Homo sapiens, UniProt Q92804).
The target in experiment [6] is T4, RBM6 (Homo sapiens, UniProt P78332).
T4 sequence: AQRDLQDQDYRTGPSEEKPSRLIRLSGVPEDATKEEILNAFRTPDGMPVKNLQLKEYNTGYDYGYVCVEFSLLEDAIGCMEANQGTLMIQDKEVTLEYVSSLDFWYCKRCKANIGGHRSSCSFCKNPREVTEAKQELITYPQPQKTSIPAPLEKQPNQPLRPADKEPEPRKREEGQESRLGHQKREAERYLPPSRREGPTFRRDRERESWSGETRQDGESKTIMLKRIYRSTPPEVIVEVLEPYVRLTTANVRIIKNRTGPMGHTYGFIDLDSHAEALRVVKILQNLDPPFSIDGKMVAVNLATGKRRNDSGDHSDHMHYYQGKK

Experiment [7] has as its target T5, RBM23 (Homo sapiens, UniProt Q86U06).
T5 sequence: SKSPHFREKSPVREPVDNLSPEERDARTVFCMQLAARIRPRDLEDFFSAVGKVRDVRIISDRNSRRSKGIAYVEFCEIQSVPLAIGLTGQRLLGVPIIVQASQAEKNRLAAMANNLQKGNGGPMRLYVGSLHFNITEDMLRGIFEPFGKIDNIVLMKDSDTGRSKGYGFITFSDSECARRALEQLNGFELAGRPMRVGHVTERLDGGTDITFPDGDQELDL

The target in experiment [8] is T6, KHDRBS2 (Homo sapiens, UniProt Q5VWX1).
T6 sequence: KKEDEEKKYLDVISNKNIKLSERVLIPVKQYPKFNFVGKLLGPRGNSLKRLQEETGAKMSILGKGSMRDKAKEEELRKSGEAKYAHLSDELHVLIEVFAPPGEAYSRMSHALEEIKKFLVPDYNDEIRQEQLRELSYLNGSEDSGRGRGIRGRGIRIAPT

The target of experiment [9] is T7, RBM12B(1-3) (Homo sapiens, UniProt Q8IXT5).
T7 sequence: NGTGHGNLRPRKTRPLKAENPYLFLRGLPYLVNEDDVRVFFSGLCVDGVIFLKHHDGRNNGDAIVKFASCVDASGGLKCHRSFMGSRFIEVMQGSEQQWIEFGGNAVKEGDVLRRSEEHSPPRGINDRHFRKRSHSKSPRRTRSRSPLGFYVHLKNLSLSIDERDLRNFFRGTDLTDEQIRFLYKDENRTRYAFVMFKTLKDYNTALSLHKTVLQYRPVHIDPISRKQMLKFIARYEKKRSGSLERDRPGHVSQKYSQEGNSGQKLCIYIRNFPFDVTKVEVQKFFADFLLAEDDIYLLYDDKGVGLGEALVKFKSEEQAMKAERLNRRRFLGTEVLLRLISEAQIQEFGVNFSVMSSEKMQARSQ

The target in experiment [10] is RED1(2)/ADARB1 (Homo sapiens, UniProt P78563).

Sequence of hnRNP K(3) (P61978 369-463): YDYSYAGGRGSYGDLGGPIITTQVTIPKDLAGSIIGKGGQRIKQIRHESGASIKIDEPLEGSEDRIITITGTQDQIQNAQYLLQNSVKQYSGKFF
Sequence of TAF15 (Q92804 215-340): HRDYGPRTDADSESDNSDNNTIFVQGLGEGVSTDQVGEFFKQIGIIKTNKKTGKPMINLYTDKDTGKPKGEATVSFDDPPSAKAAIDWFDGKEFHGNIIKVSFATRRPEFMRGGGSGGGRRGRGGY

Regarding AGAGGUAGUAGGUUGCAUAGUU, the binding signal in [1] was determined as 181 ± 4.45 fluorescence intensity; in [2], 2590 ± 119 fluorescence intensity; in experiment [3] it was 874 ± 10.7 fluorescence intensity; in experiment [4], 170 ± 4.31 fluorescence intensity; in [5], 299 ± 23.1 fluorescence intensity; in [6], 491 ± 28 fluorescence intensity. Besides, the binding signal in experiment [7] came out at 644 ± 79.1 fluorescence intensity; in experiment [8], 1300 ± 14.4 fluorescence intensity; in experiment [9], 274 ± 48.6 fluorescence intensity; in experiment [10], 73.3 ± 1.94 fluorescence intensity.
For the sequence UAGCUUAUCAGACUGAUGUUGA, the binding signal came to 79.6 ± 1.76 fluorescence intensity in [1]; 26.4 ± 2.09 fluorescence intensity in [2]; 234 ± 5.59 fluorescence intensity in experiment [3]; 26.5 ± 5.48 fluorescence intensity in [7]; 463 ± 19.2 fluorescence intensity in [8].
Turning to UGAGGUAGUAGGUUGUAUGGUU, the binding signal was 199 ± 15.1 fluorescence intensity in experiment [1]; 1320 ± 26.9 fluorescence intensity in experiment [2]; 733 ± 12 fluorescence intensity in [3]; 193.1 ± 0.566 fluorescence intensity in experiment [4]; 588 ± 28.9 fluorescence intensity in [5]; 550 ± 31 fluorescence intensity in [6]. Also, the binding signal is 843 ± 102 fluorescence intensity in [7], 842 ± 171 fluorescence intensity in experiment [8], 324 ± 46.5 fluorescence intensity in experiment [9] and 87.6 ± 3.8 fluorescence intensity in [10].
Take CAGUGCAAUGAUGAAAGGGCAU: the binding signal in experiment [1] amounted to 294 ± 10.8 fluorescence intensity; in [2] it was 1310 ± 17.7 fluorescence intensity; in [3], 486 ± 53.7 fluorescence intensity; in experiment [4] it was 135 ± 1.71 fluorescence intensity; in experiment [5], 104 ± 15.9 fluorescence intensity; in experiment [6], 107 ± 6.4 fluorescence intensity. Also, the binding signal came out at 199 ± 29.6 fluorescence intensity in experiment [7], 1440 ± 198 fluorescence intensity in experiment [8], 194 ± 28.6 fluorescence intensity in [9] and 68.1 ± 3.97 fluorescence intensity in experiment [10].
For the sequence UGAGGUAGUAGGUUGUGUGGUU, the binding signal in [1] stood at 291 ± 3.08 fluorescence intensity; in [2], 1439 ± 11.1 fluorescence intensity; in experiment [3], 680.7 ± 1.67 fluorescence intensity; in experiment [4] it was 287 ± 29.8 fluorescence intensity; in [5], 662 ± 122 fluorescence intensity; in [6] it was 453 ± 28.5 fluorescence intensity. Moreover, the binding signal in experiment [7] stood at 678.5 ± 0.919 fluorescence intensity; in [8], 1190 ± 18.7 fluorescence intensity; in experiment [9] it was 329 ± 27.9 fluorescence intensity; in experiment [10], 143.2 ± 0.375 fluorescence intensity.
With UGAGGUAGUAGGUUGUAUAGUU, the binding signal came out at 52.1 ± 3.1 fluorescence intensity in [1]; 521 ± 7.45 fluorescence intensity in experiment [2]; 509.4 ± 2.09 fluorescence intensity in experiment [3]; 31.4 ± 1.56 fluorescence intensity in experiment [4]; 54.7 ± 13.8 fluorescence intensity in experiment [5]; 20.3 ± 1.75 fluorescence intensity in [6]. For the same sequence, the binding signal was 162.15 ± 0.134 fluorescence intensity in experiment [7], 388 ± 52.1 fluorescence intensity in experiment [8], 44.5 ± 1.46 fluorescence intensity in experiment [9] and 25 ± 0.453 fluorescence intensity in [10].

Source of the values: PMC11574364.
